The structures appear in SMILES notation. Several values for one entry are separate records, joined by “and”; a condition that tells them apart may be missing. Equal entries are not always repeated. The panel holds about 79,000 compounds, 15% with a hit somewhere; the sample as a whole holds those more often. The source holds several records for some structures; these can differ, active in one and inactive in another. Activity calls are given as the source filed them. Rule as the data show it: active = growth inhibition above about 70%; inactive = the rest.

Test [1] is described as follows: NCI Yeast Anticancer Drug Screen. Data for the rad50 strain (AID 155).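 Also: 0% = growth of vehicle-only cultures of the same strain.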 As to conditions: S. cerevisiae rad50 strain growth inhibition, stronger effect = higher value. The procedure, abridged:
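A DNA repair-deficient yeast mutant serves as the test organism; compound-induced growth inhibition is calculated against vehicle-treated cells.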

Test [2] is described as follows: NCI Yeast Anticancer Drug Screen. Data for the mec2-1 strain (AID 157). Particulars: S. cerevisiae mec2-1 strain, stronger effect = higher value. The procedure, abridged: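 Vehicle-treated cultures served as reference for growth inhibition of compound-exposed mec2-1 yeast.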
Test [3] in a line: NCI Yeast Anticancer Drug Screen. Data for the sgs1 mgt1 strain (AID 161).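 Also: 0% = growth of cultures given vehicle only.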 As to conditions: S. cerevisiae sgs1 mgt1 strain, stronger effect = higher value. Summed up: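 Test agents were incubated with a DNA-repair-mutant yeast strain. Growth was then read and compared against vehicle-treated controls.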
A short description of test [4]: NCI Yeast Anticancer Drug Screen. Data for the cln2 rad14 strain (AID 165).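 Also: 0% = growth equal to vehicle treated cultures.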 As to conditions: S. cerevisiae cln2 rad14 strain, stronger effect = higher value. Summed up:
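Each compound was tested on cln2 rad14 yeast. Inhibition of growth was calculated against vehicle-exposed controls.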

Test [5] in a line: NCI Yeast Anticancer Drug Screen. Data for the bub3 strain (AID 167). Particulars: S. cerevisiae bub3 mutant strain, stronger effect = higher value. Summed up:
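Inhibition values come from growth of compound-treated mutant yeast normalised to vehicle-treated controls.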

Test [6] in a line: NCI Yeast Anticancer Drug Screen. Data for the mlh1 rad18 strain (AID 175). As to conditions: S. cerevisiae mlh1 rad18 strain growth inhibition, stronger effect = higher value. Summed up:
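Vehicle-treated cultures served as the reference for growth inhibition in a yeast strain carrying DNA damage repair alterations exposed to each compound.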

[7] abbreviates: at 5.0 µM (retest, dose inferred, filed as 0.5).
Setting [8] is: at 50.0 µM (retest, dose inferred, filed as 5.0).

Consider `CCN1CCC(O)(c2ccc(Cl)c(Cl)c2)C(C(=O)c2ccc(Cl)c(Cl)c2)C1` (configuration not stated), for which the growth inhibition in test [1] (setting [7]) was 75% (active); in test [1] (setting [8]) it was 99% (active); in test [1] (at 50.0 µM), 99.7% (active); in test [2] (setting [7]) it was 57% (inactive); in test [2] (setting [8]), 100% (active); in test [2] (at 50.0 µM), 99.6% (active). The growth inhibition was 78% (active) in test [3] (setting [7]); 99% (active) in test [3] (setting [8]); 99.7% (active) in test [3] (at 50.0 µM); 60% (inactive) in test [4] (setting [7]); 99% (active) in test [4] (setting [8]); 98.9% (active) in test [4] (at 50.0 µM). The growth inhibition in test [5] (setting [7]) was 71% (active); in test [5] (setting [8]), 98% (active); in test [5] (at 50.0 µM) it was 98.8% (active); in test [6] (setting [7]) it was 54% (inactive); in test [6] (setting [8]), 99% (active); in test [6] (at 50.0 µM) it was 99.6% (active).
As to `Cc1ccc(C#CCN2CCCCC2)cn1`, the growth inhibition in test [1] (setting [7]) was -142% (inactive); in test [1] (setting [8]) it was -82% (inactive); in test [1] (at 50.0 µM) it was 4.45% (inactive); in test [2] (setting [7]), -77% (inactive); in test [2] (setting [8]) it was -47% (inactive); in test [2] (at 50.0 µM), 11.1% (inactive). Moreover, the growth inhibition is -64% (inactive) in test [3] (setting [7]); -22% (inactive) in test [3] (setting [8]); 22.8% (inactive) in test [3] (at 50.0 µM); -60% (inactive) in test [4] (setting [7]); -46% (inactive) in test [4] (setting [8]); 69.2% (inactive) in test [4] (at 50.0 µM). The growth inhibition in test [5] (setting [7]) is -66% (inactive); in test [5] (setting [8]), -54% (inactive); in test [5] (at 50.0 µM), -0.5% (inactive); in test [6] (setting [7]), -138% (inactive); in test [6] (setting [8]) it was -87% (inactive); in test [6] (at 50.0 µM) it was 11.7% (inactive).
In the case of `Oc1ccc(Cl)cc1Sc1cc(Cl)ccc1O`, the growth inhibition is 99% (active) and 98% (active) and 90% (active) in test [1] (setting [7]); 100% (active) and 99% (active) in test [1] (setting [8]); 99.3% (active) and 41% (inactive) and 99.6% (active) in test [1] (at 50.0 µM); 98% (active) and 94% (active) and 68% (inactive) in test [2] (setting [7]); 100% (active) and 99% (active) in test [2] (setting [8]); 99.5% (active) and 99.7% (active) in test [2] (at 50.0 µM). Besides, the growth inhibition in test [3] (setting [7]) was 96% (active) and 98% (active) and 88% (active); in test [3] (setting [8]), 99% (active) and -8% (inactive); in test [3] (at 50.0 µM) it was 99.5% (active) and 99.6% (active) and 99.7% (active); in test [4] (setting [7]), 98% (active) and 94% (active); in test [4] (setting [8]), 100% (active) and 99% (active); in test [4] (at 50.0 µM) it was 99% (active) and 99.3% (active) and 99.2% (active). Also, the growth inhibition is 99% (active) and 88% (active) and 68% (inactive) in test [5] (setting [7]); 100% (active) and 99% (active) in test [5] (setting [8]); 99.3% (active) and 99.5% (active) and 99.6% (active) in test [5] (at 50.0 µM); 99% (active) and 89% (active) in test [6] (setting [7]); 100% (active) and 99% (active) in test [6] (setting [8]); 99.3% (active) and 99.5% (active) and 99.4% (active) in test [6] (at 50.0 µM).
With `OC1CCCC[CH]1[Hg][Cl]` (configuration not stated), the growth inhibition was 99% (active) in test [1] (setting [7]); 99% (active) in test [1] (setting [8]); 99.3% (active) in test [1] (at 50.0 µM); 100% (active) in test [2] (setting [7]); 100% (active) in test [2] (setting [8]); 99.7% (active) in test [2] (at 50.0 µM). Also, the growth inhibition in test [3] (setting [7]) was 100% (active); in test [3] (setting [8]), 100% (active); in test [3] (at 50.0 µM) it was 49.2% (inactive); in test [4] (setting [7]), 99% (active); in test [4] (setting [8]), 99% (active); in test [4] (at 50.0 µM), 99.3% (active). In addition, the growth inhibition in test [5] (setting [7]) is 100% (active); in test [5] (setting [8]) it was 100% (active); in test [5] (at 50.0 µM) it was 99.3% (active); in test [6] (setting [7]), 100% (active); in test [6] (setting [8]), 100% (active); in test [6] (at 50.0 µM), 99.5% (active).
`O=[N+]([O-])c1cc(C(F)(F)F)cc2n[se]nc12`: the growth inhibition in test [1] (setting [7]) was 82% (active); in test [1] (setting [8]) it was 98% (active); in test [1] (at 50.0 µM) it was 87.2% (active); in test [2] (setting [7]), 81% (active); in test [2] (setting [8]) it was 99% (active); in test [2] (at 50.0 µM) it was 93.3% (active). In addition, the growth inhibition in test [3] (setting [7]) was 47% (inactive); in test [3] (setting [8]) it was 100% (active); in test [3] (at 50.0 µM), 90.8% (active); in test [4] (setting [7]), 49% (inactive); in test [4] (setting [8]), 99% (active); in test [4] (at 50.0 µM) it was 90.8% (active). Moreover, the growth inhibition in test [5] (setting [7]) is 94% (active); in test [5] (setting [8]), 97% (active); in test [5] (at 50.0 µM), 90.6% (active); in test [6] (setting [7]), 75% (active); in test [6] (setting [8]), 97% (active); in test [6] (at 50.0 µM), 90.5% (active).
As for `CN(C)c1ccc(C2N(Cc3ccc(N(CCCl)CCCl)cc3Cl)CCCN2Cc2ccc(N(CCCl)CCCl)cc2Cl)cc1`, the growth inhibition in test [1] (setting [7]) is 1% (inactive); in test [1] (setting [8]), 97% (active); in test [1] (at 50.0 µM) it was 93.5% (active); in test [2] (setting [7]) it was -12% (inactive); in test [2] (setting [8]), 98% (active); in test [2] (at 50.0 µM) it was 90.9% (active). The growth inhibition was 1% (inactive) in test [3] (setting [7]); 98% (active) in test [3] (setting [8]); 99% (active) in test [3] (at 50.0 µM); 1% (inactive) in test [4] (setting [7]); 97% (active) in test [4] (setting [8]); 15.8% (inactive) in test [4] (at 50.0 µM). The growth inhibition in test [5] (setting [7]) was -1% (inactive); in test [5] (setting [8]) it was 97% (active); in test [5] (at 50.0 µM) it was 93.8% (active); in test [6] (setting [7]), 6% (inactive); in test [6] (setting [8]) it was 98% (active); in test [6] (at 50.0 µM) it was 95.2% (active).
Regarding `CC(Cl)CNC(C)C` (configuration not stated), the growth inhibition in test [1] (setting [7]) was -156% (inactive); in test [1] (setting [8]), -171% (inactive); in test [1] (at 50.0 µM), 4.95% (inactive); in test [2] (setting [7]), -50% (inactive); in test [2] (setting [8]) it was -57% (inactive); in test [2] (at 50.0 µM) it was -9.4% (inactive). Besides, the growth inhibition in test [3] (setting [7]) was -64% (inactive); in test [3] (setting [8]), -67% (inactive); in test [3] (at 50.0 µM), 3.25% (inactive); in test [4] (setting [7]), -54% (inactive); in test [4] (setting [8]) it was -67% (inactive); in test [4] (at 50.0 µM), 24.5% (inactive). Moreover, the growth inhibition in test [5] (setting [7]) is -67% (inactive); in test [5] (setting [8]), -80% (inactive); in test [5] (at 50.0 µM), -7.95% (inactive); in test [6] (setting [7]), -137% (inactive); in test [6] (setting [8]), -120% (inactive); in test [6] (at 50.0 µM) it was 6.1% (inactive).
For the compound `O=C(O)c1cc[c]([Hg])cc1`, the growth inhibition in test [1] (setting [7]) is -1% (inactive); in test [1] (setting [8]), 5% (inactive); in test [1] (at 50.0 µM), 38.4% (inactive); in test [2] (setting [7]) it was -2% (inactive); in test [2] (setting [8]), 3% (inactive); in test [2] (at 50.0 µM), 25.6% (inactive). Further, the growth inhibition was 1% (inactive) in test [3] (setting [7]); 5% (inactive) in test [3] (setting [8]); 36% (inactive) in test [3] (at 50.0 µM); -3% (inactive) in test [4] (setting [7]); -4% (inactive) in test [4] (setting [8]); 2.65% (inactive) in test [4] (at 50.0 µM). The growth inhibition in test [5] (setting [7]) was 0% (inactive); in test [5] (setting [8]), -7% (inactive); in test [5] (at 50.0 µM) it was -5.4% (inactive); in test [6] (setting [7]), 1% (inactive); in test [6] (setting [8]), 3% (inactive); in test [6] (at 50.0 µM), 38.2% (inactive).
On to `c1cc[c]([Sn]([c]2ccccc2)([c]2ccccc2)[CH]2CCCCC2)cc1`, for which the growth inhibition is 1% (inactive) in test [1] (setting [7]); 89% (active) in test [1] (setting [8]); 92.7% (active) in test [1] (at 50.0 µM); 7% (inactive) in test [2] (setting [7]); 94% (active) in test [2] (setting [8]); 97.2% (active) in test [2] (at 50.0 µM). Besides, the growth inhibition in test [3] (setting [7]) is 20% (inactive); in test [3] (setting [8]) it was 93% (active); in test [3] (at 50.0 µM), 97.7% (active); in test [4] (setting [7]) it was -2% (inactive); in test [4] (setting [8]), 91% (active); in test [4] (at 50.0 µM), 98.3% (active). Besides, the growth inhibition in test [5] (setting [7]) is 1% (inactive); in test [5] (setting [8]) it was 93% (active); in test [5] (at 50.0 µM), 98% (active); in test [6] (setting [7]), 19% (inactive); in test [6] (setting [8]) it was 91% (active); in test [6] (at 50.0 µM) it was 97% (active).

Values taken from PubChem BioAssay (NCI).
